From PubChem BioAssay AID1159580 (chemical genetic matrix, 2015)
Several values for one entry are separate records, joined by “and”; a condition that tells them apart may be missing. Equal entries are not always repeated. The whole screen tested about 5,500 compounds, of which about 2,000 (36%) were called active. Inconclusive results (about 18%) are left out. No stated cut-off is given here; in the data, active means normalized growth mostly below about 0.91 (no sharp cut-off); inconclusive means no clear call, values can overlap the other calls; inactive means mostly above about 0.92. The list shows a part of the results.

Assay: chemical genetic growth profiling, strain panel (AID 1159580);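 further: tested at 20 µM; growth read once vehicle control cultures reached saturation at 30 °C; 1 = growth at the plate median or of vehicle wells; lower values mean less growth of the strain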
Conditions: S. cerevisiae deletion strains, growth OD
[1] = locus YDR150W, strain NUM1, active compounds read low
[2] = locus YMR307W, strain GAS1, active compounds read low
[3] = locus YNL322C, strain KRE1, active compounds read low

Measured: normalized growth

NC(N)=NCc1cccc(I)c1
inactive: locus YAL040C, strain CLN3, active compounds read low 0.995 | locus YCL061C, strain MRC1 (second series), active compounds read low 0.991 | [1] 1.01 | locus YDR363W, strain ESC2, active compounds read low 1 | locus YER002W, strain NOP16, active compounds read low 1 | [2] 0.997 | locus YNL128W, strain TEP1, active compounds read low 1.02 | locus YNL175C, strain NOP13, active compounds read low 1.01 | locus YNL197C, strain WHI3, active compounds read low 0.987 | locus YNL224C, strain SQS1, active compounds read low 1.01 | [3] 0.982 | locus YOR083W, strain WHI5 (second series), active compounds read low 0.99 | locus YPL055C, strain LGE1, active compounds read low 1.02

C=C(C)C1Cc2c(ccc3c(=O)c4c(oc23)COc2cc(OC)c(OC)cc2-4)O1 (centres undefined)
inactive: locus YAL021C, strain ccr4, active compounds read low 1.01 | locus YAL026C, strain drs2, active compounds read low 0.999 | locus YAL030W, strain snc1, active compounds read low 0.987 | locus YBL061C, strain skt5, active compounds read low 0.999 | locus YBR009C, strain hhf1, active compounds read low 1 | locus YBR021W, strain FUR4, active compounds read low 1.05 | locus YBR023C, strain chs3, active compounds read low 0.998 | locus YBR171W, strain sec66, active compounds read low 0.99 | locus YBR229C, strain ROT2, active compounds read low 1 | locus YBR231C, strain swc5, active compounds read low 1.01 | locus YBR279W, strain paf1, active compounds read low 1 | locus YCL011C, strain gbp2, active compounds read low 0.989 | locus YCL016C, strain dcc1, active compounds read low 0.995 | locus YCL029C, strain bik1, active compounds read low 1 | locus YCL061C, strain MRC1, active compounds read low 0.996 | locus YCL069W, strain vba3, active compounds read low 0.999 | locus YCR088W, strain abp1, active compounds read low 0.996 | locus YDL005C, strain med2, active compounds read low 0.997 | locus YDL035C, strain GPR1, active compounds read low 1.04 | locus YDL040C, strain nat1, active compounds read low 0.991 | locus YDL074C, strain BRE1, active compounds read low 1.04 | locus YDL101C, strain DUN1, active compounds read low 0.994 | locus YDL134C, strain PPH21, active compounds read low 1.01 | locus YDL185W, strain tfp1, active compounds read low 0.956 | locus YDL192W, strain arf1, active compounds read low 1.03 | locus YDR001C, strain nth1, active compounds read low 1 | locus YDR069C, strain doa4, active compounds read low 1 | locus YDR101C, strain arx1, active compounds read low 1.04 | locus YDR137W, strain rgp1, active compounds read low 0.926 | [1] 0.989 | locus YDR159W, strain sac3, active compounds read low 1.01 | locus YDR162C, strain NBP2, active compounds read low 1.04 | locus YDR195W, strain ref2 0.998 | locus YDR297W, strain sur2, active compounds read low 0.995 | locus YDR318W, strain mcm21, active compounds read low 1.01 | locus YDR334W, strain swr1, active compounds read low 0.982 | locus YDR335W, strain msn5, active compounds read low 1 | locus YDR388W, active compounds read low 0.997 | locus YDR392W, strain spt3, active compounds read low 0.982 | locus YDR502C, strain sam2, active compounds read low 1.01 | locus YEL003W, strain gim4, active compounds read low 0.991 | locus YEL037C, strain rad23, active compounds read low 0.997 | locus YEL061C, strain CIN8 (second series), active compounds read low 1 | locus YEL061C, strain CIN8, active compounds read low 1 | locus YER015W, strain faa2, active compounds read low 1 | locus YER016W, strain bim1, active compounds read low 0.994 | locus YER110C, active compounds read low 1 | locus YER111C, strain swi4, active compounds read low 1.01 | locus YER155C, strain BEM2 (second series), active compounds read low 1.01 | locus YER155C, strain BEM2, active compounds read low 0.99 | locus YER167W, strain BCK2, active compounds read low 0.988 | locus YFR010W, strain ubp6, active compounds read low 0.988 | locus YGL078C, strain dbp3, active compounds read low 0.987 | locus YGL086W, strain mad1, active compounds read low 0.995 | locus YGL167C, strain pmr1, active compounds read low 1.01 | locus YGL173C, strain kem1, active compounds read low 0.996 | locus YGL227W, strain vid30, active compounds read low 1.01 | locus YGL240W, strain doc1, active compounds read low 1.01 | locus YGL248W, strain PDE1, active compounds read low 0.999 | locus YGL253W, strain hxk2, active compounds read low 1 | locus YGR135W, strain pre9, active compounds read low 0.983 | locus YGR229C, strain SMI1, active compounds read low 0.988 | locus YGR252W, strain gcn5, active compounds read low 1.06 | locus YHR013C, strain ard1, active compounds read low 1.01 | locus YHR027C, strain rpn1, active compounds read low 0.99 | locus YHR030C, strain SLT2, active compounds read low 0.973 and 1.01 | locus YHR079C, strain IRE1 (second series), active compounds read low 1 | locus YHR079C, strain IRE1, active compounds read low 1.06 | locus YHR094C, strain hxt1, active compounds read low 0.979 | locus YHR129C, strain ARP1, active compounds read low 1.01 | locus YHR142W, strain chs7, active compounds read low 1.01 | locus YHR200W, strain rpn10, active compounds read low 1.01 | locus YIL066C, strain RNR3, active compounds read low 1 | locus YIL073C, strain SPO22, active compounds read low 0.927 | locus YIL125W, strain kgd1, active compounds read low 0.998 | locus YIR030C, strain dcg1, active compounds read low 0.999 | locus YJL092W, strain hpr5, active compounds read low 0.993 | locus YJL095W, strain BCK1 (second series), active compounds read low 0.998 | locus YJL095W, strain BCK1, active compounds read low 1.03 and 1.01 | locus YJL115W, strain asf1, active compounds read low 0.974 | locus YJL129C, strain trk1, active compounds read low 0.993 | locus YJL134W, strain LCB3, active compounds read low 0.998 | locus YJL154C, strain vps35, active compounds read low 0.99 | locus YJL164C, strain tpk1, active compounds read low 1 | locus YJL166W, strain qcr8, active compounds read low 1.01 | locus YJL168C, strain set2, active compounds read low 0.998 | locus YJL187C, strain SWE1 (second series), active compounds read low 0.995 | locus YJL187C, strain SWE1, active compounds read low 1.01 | locus YJR043C, strain POL32, active compounds read low 1.04 | locus YJR066W, strain TOR1, active compounds read low 0.986 | locus YKL009W, strain mrt4, active compounds read low 1 | locus YKL068W, active compounds read low 0.982 | locus YKL085W, strain MDH1 (second series), active compounds read low 0.997 | locus YKL085W, strain MDH1, active compounds read low 0.997 | locus YKL160W, strain elf1, active compounds read low 1.01 | locus YKL190W, strain CNB1, active compounds read low 0.992 | locus YKR001C, strain vps1, active compounds read low 1.03 | locus YKR026C, strain gcn3, active compounds read low 0.999 | locus YKR091W, strain srl3, active compounds read low 0.999 | locus YLL001W, strain dnm1, active compounds read low 0.995 | locus YLL026W, active compounds read low 0.993 | locus YLL041C, strain sdh2, active compounds read low 0.978 | locus YLR027C, strain aat2, active compounds read low 0.986 | locus YLR039C, strain RIC1, active compounds read low 0.99 | locus YLR058C, strain SHM2, active compounds read low 1.02 | locus YLR102C, strain apc9, active compounds read low 0.993 | locus YLR113W, strain HOG1, active compounds read low 0.992 | locus YLR221C, strain rsa3, active compounds read low 1 | locus YLR258W, strain gsy2, active compounds read low 0.991 | locus YLR262C, strain YPT6 (second series), active compounds read low 1 | locus YLR262C, strain YPT6, active compounds read low 0.969 | locus YLR268W, strain sec22, active compounds read low 1.04 | locus YLR320W, strain mms22, active compounds read low 1.02 | locus YLR330W, strain CHS5, active compounds read low 1 | locus YLR342W, strain FKS1 (second series), active compounds read low 1.06 | locus YLR342W, strain FKS1, active compounds read low 1 | locus YLR357W, strain rsc2, active compounds read low 1.02 | locus YLR370C, strain arc18, active compounds read low 1.01 | locus YLR371W, strain rom2, active compounds read low 0.98 | locus YLR384C, strain iki3, active compounds read low 1 | locus YLR418C, strain cdc73, active compounds read low 1.05 | locus YML016C, strain PPZ1, active compounds read low 0.999 | locus YML032C, strain rad52, active compounds read low 1.01 | locus YML120C, strain ndi1, active compounds read low 1.01 | locus YML124C, strain tub3, active compounds read low 0.992 | locus YMR058W, strain fet3, active compounds read low 1 | locus YMR078C, strain ctf18, active compounds read low 0.998 | locus YMR125W, strain sto1, active compounds read low 0.998 | locus YMR129W, active compounds read low 0.996 | locus YMR205C, strain PFK2, active compounds read low 1.02 | locus YMR223W, strain ubp8, active compounds read low 1.01 | locus YMR231W, strain pep5, active compounds read low 0.996 | [2] 1.18 | locus YNL067W, strain RPL9B, active compounds read low 0.984 | locus YNL071W, strain lat1, active compounds read low 0.981 | locus YNL153C, strain GIM3, active compounds read low 0.991 | locus YNL183C, strain NPR1, active compounds read low 0.988 | locus YNL209W, strain ssb2, active compounds read low 0.999 | locus YNL233W, strain BNI4, active compounds read low 1.03 | locus YNL248C, strain rpa49, active compounds read low 0.991 | locus YNL250W, strain rad50, active compounds read low 0.962 | locus YNL271C, strain bni1, active compounds read low 0.99 | locus YNL298W, strain CLA4, active compounds read low 1 | locus YNL307C, strain MCK1, active compounds read low 0.993 | locus YNL322C, strain KRE1 (second series), active compounds read low 1 | [3] 0.999 | locus YNR049C, strain mso1, active compounds read low 1 | locus YNR052C, strain pop2, active compounds read low 0.991 | locus YOL012C, strain htz1 1.59 | locus YOL147C, strain pex11, active compounds read low 0.992 | locus YOR001W, strain rrp6, active compounds read low 0.99 | locus YOR061W, strain CKA2, active compounds read low 1 | locus YOR069W, strain VPS5, active compounds read low 0.996 | locus YOR070C, strain gyp1, active compounds read low 0.99 | locus YOR080W, strain dia2, active compounds read low 1 | locus YOR083W, strain WHI5, active compounds read low 1.01 | locus YOR106W, strain vam3, active compounds read low 1.02 | locus YOR136W, strain idh2, active compounds read low 1 | locus YOR144C, strain elg1, active compounds read low 0.999 | locus YOR184W, strain ser1, active compounds read low 1.07 | locus YOR231W, strain MKK1, active compounds read low 1.03 | locus YOR265W, strain rbl2, active compounds read low 0.993 | locus YOR270C, strain vph1, active compounds read low 1 | locus YOR290C, strain snf2, active compounds read low 0.998 | locus YOR316C, strain cot1, active compounds read low 0.982 | locus YPL051W, strain arl3, active compounds read low 1.01 | locus YPL078C, strain atp4, active compounds read low 1.01 | locus YPL106C, strain sse1, active compounds read low 0.992 | locus YPL240C, strain hsp82, active compounds read low 0.976 | locus YPL241C, strain CIN2, active compounds read low 0.991 | locus YPL256C, strain CLN2, active compounds read low 1.03 | locus YPR119W, strain clb2, active compounds read low 0.988 | locus YPR141C, strain kar3, active compounds read low 0.974 | locus YPR163C, strain tif3, active compounds read low 0.974 | locus YPR167C, strain met16, active compounds read low 1.01 | strain wtn01, active compounds read low 1.03
